Bioassay records deposited in PubChem by National Center for Advancing Translational Sciences (NCATS).
Rows were chosen to be rich in hits. Some 2.8% of all compounds tested hit in one or more screens of this group.
Six1-Eya2 blk = qHTS Assay for Inhibitors of the Six1/Eya2 Interaction; 0.56% of 360,000 active; Homeobox protein SIX1 (Homo sapiens) + Protein phosphatase EYA2 (Homo sapiens), …; AID 651725, 2012; AlphaScreen GST-Six1/His-Eya2 binding, biochemical; hits give low values; activity change, % (test concentration not listed); in the data active = activity change below about -65%; inconclusive = mostly about -30% to -63%
Target sequence (O00167 whole entry, looked up): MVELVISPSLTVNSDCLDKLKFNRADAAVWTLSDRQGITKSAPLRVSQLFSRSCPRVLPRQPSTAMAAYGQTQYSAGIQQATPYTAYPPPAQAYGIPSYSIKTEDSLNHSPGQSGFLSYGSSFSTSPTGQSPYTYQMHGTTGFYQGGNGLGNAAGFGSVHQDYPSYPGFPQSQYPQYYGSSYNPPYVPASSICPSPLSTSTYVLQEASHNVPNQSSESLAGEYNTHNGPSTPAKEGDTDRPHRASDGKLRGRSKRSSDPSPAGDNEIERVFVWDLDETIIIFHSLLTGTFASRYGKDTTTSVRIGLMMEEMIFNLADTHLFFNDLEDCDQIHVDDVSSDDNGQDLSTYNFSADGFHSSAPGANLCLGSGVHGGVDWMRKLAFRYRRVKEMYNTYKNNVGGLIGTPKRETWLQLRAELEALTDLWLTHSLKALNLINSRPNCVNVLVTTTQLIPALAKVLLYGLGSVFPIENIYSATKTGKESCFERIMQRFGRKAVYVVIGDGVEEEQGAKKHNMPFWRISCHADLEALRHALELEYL
Target sequence (Q15475 whole entry, looked up): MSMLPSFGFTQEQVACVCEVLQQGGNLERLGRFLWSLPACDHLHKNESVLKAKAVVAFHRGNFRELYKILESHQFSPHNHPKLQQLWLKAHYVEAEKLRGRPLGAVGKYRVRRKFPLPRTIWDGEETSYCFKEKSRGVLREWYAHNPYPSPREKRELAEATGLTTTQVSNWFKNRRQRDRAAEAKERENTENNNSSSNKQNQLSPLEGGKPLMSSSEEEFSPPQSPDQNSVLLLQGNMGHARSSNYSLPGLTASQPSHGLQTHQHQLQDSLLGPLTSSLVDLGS
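Six1/Eya2 binding was read as AlphaScreen signal after compounds were pinned into GST-Six1 plus His-tagged Eya2 (5X stock 250/500 nM) in pH 8.0 Tris/NaCl/TCEP buffer, beads added, then incubated 1 h, 37 C, dark.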
ATXN2 expr inh = Primary qHTS for Inhibitors of ATXN expression; HEK-293 ATXN2-luciferase reporter, luminescence, 24 h; Potency, µM (titrated, usually from 57 µM), actives largely listed as inhibitors; 0.72% of 360,000 active; note: nearly all actives have a fitted effect of over 55% in size
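qHTS (up to 57 uM final) was run with 24 h compound exposure of reporter cells at 37 °C. Each well was multiplexed: SteadyGlo luminescence measured ATXN2-luciferase expression after a fluorogenic Gly-Phe-AFC viability readout (25 uM final).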
TGFb inhibitor = qHTS for Inhibitors of TGF-b | Potency, µM (top dose mostly 46.1 µM), hits mostly inhibitors | 1.2% of 410,000 active | HepG2 CAGA-GFP TGF-b/SMAD3 reporter, GFP fluorescence, 18 h; TGF-beta stimulated, 500 pg/mL final; note: nearly all actives have a fitted effect of over 65% in size
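Per well, imaged GFP fluorescence of HEPG2 CAGA-GFP cells gives the signal; cells get compound, then TGF-beta (500 pg/mL final), 18 h at 37 degrees C; %Activity versus -TGF-beta and +DMSO controls.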
HepG2 viability = qHTS for Inhibitors of TGF-b: Cytotox Counterscreen. HepG2 CAGA-GFP viability, ATP luminescence, 18 h. Potency, µM (series often up to 46.1 µM), actives largely listed as cytotoxic. 0.76% of 410,000 active
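HepG2 CAGA-GFP cells (1000/well, DMEM with 1% FBS) received compound, then TGF-beta at 500 pg/mL final, and were incubated 18 hours at 37 degrees C. Viability was read by CellTiter-Glo luminescence. Media-only wells were set as complete cell-killing and DMSO as no toxicity.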
S2 tox = Viability Counterscreen for Primary qHTS for Inhibitors of ATXN expression; S2 cells (HEK-293 line with an ATXN2-luciferase reporter) viability, CellTiter-Fluor protease fluorescence, 24 h; Potency, µM (highest dose often 56.7 µM), usual class: cytotoxic; 0.49% of 400,000 active; note: nearly all actives have a fitted effect of over 40% in size
CtBP-E1A inh = qHTS Assay for Inhibitors of the CtBP/E1A Interaction | CtBP / adenovirus E1A interaction (AlphaScreen) | AlphaScreen GST-E1A/His-CtBP binding, 1536-well; hits give low values | activity change, % (concentration not given with the values) | 0.49% of 340,000 active | AID 651724, 2012; in the data active = activity change below about -65%; inconclusive = mostly about -30% to -63%
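In 5 uL wells, 23 nL compound meets equimolar GST-E1A and His-CtBP (5X stock 125 nM each) for 2 h, 37 °C. Beads (5X, 50 ug/mL) then 1 h, 37 °C, dark.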
A number is an active result; n = inactive; u = inconclusive; x = no result given; [ ] = dose if it differs, or a comment. Unless noted, calls come from the whole dose curve; as a rule, active = well fitted curve in the direction sought with a large enough effect; inconclusive = small, poorly fitted or top-dose-only effect, or another doubt; inactive = no such curve, though single readings can be large; an effect the other way counts as inactive or inconclusive.

SMILES | Six1-Eya2 blk | ATXN2 expr inh | TGFb inhibitor | HepG2 viability | S2 tox | CtBP-E1A inh
C[C@H]1CN([C@@H](C)CO)S(=O)(=O)c2ccc(Br)cc2O[C@H]1CN(C)Cc1ccccc1F | n | u | 16µM | n | u | n
COc1ccc(-c2[nH]nc3nc(N4CCN(C(=O)c5ccoc5)CC4)cc(C(F)(F)F)c23)cc1 | n | 20µM | u | n | 20µM | n
OC(c1cccc(F)c1)c1ncc(-c2ccc(Oc3ccccc3)cc2)[nH]1 (configuration not stated) | u | n | u | n | u | n
CCC(=O)N1CCC1(C)C(=O)NS(=O)(=O)c1cccc(C#N)c1 (configuration not stated) | n | n | n | n | n | n
O=C(Cn1cncn1)N/N=C/c1cc([N+](=O)[O-])ccc1O | -91.1 | x | n | n | u | x
CCCCN(CC)c1nc(-c2ccccc2F)nc2ccccc12 | x | n | n | n | n | x
Cn1c(=O)c2c(O)c([N+](=O)[O-])c(=O)n(C)c2n(C)c1=O | n | n | n | 11.2µM | n | n
CCOc1cc(/C=N/NC(N)=O)cc(Br)c1OCC(=O)Nc1cccc2ccccc12 | n | n | n | 11.2µM | n | n
Cc1ccc(-c2cccc(C(=O)NCc3ccccc3)n2)c2ccccc12 | n | n | u | n | n | x
CNc1cccnc1C=NNC(N)=S | -88.5 | u | u | n | n | n
Nc1ccc(/C=C/c2ccc3cccnc3c2)cc1 | x | x | n | n | x | x
Cc1ccccc1NC1=CC(=O)CC(C)(C)C1 | n | n | n | n | n | n
Cc1nc2ccc(C(=O)N/N=C/c3cc([N+](=O)[O-])ccc3O)cc2[nH]1 | -92.1 | n | n | n | n | -92.1
O=C(NC(=S)NNC(=O)c1cnccn1)c1ccc(F)cc1 | -91.9 | x | n | n | n | x
CCCSc1ncc(Cl)c(C(=O)N(Cc2ccccc2)c2ccc(OC)cc2)n1 | x | x | x | n | x | x
COc1ccc(-n2nc([N+](=O)[O-])c(=NCCc3ccc(OC)c(OC)c3)n2O)cc1 | n | n | n | 15.8µM | n | n
COc1ccccc1C1CN(CCNC(=O)c2ccccc2Cl)Cc2ccccc2O1 (configuration not stated) | x | x | x | x | n | x
CC1Cc2ccccc2N1S(=O)(=O)c1nnc(NC(=O)c2ccccc2)s1 (configuration not stated) | x | n | 14.1µM | n | u | x
COc1ccccc1-c1nnc(C2CCN(S(=O)(=O)c3ccc(F)c(C)c3)CC2)o1 | x | n | u | n | u | x
COc1cccc(CNC(=O)c2c(OC)cc(=O)n3c2CCN(C(=O)c2ccoc2C)CC3)c1 | x | x | x | x | n | x
Cc1nc2ccc(C(=O)N3CCOc4ccc(CN5CCOCC5)cc4C3)cc2nc1C | x | x | x | x | n | x
COc1ccc(-n2nc([N+](=O)[O-])c(=NCCC3=CCCCC3)n2O)cc1 | -69.6 | n | n | n | u | u
O=C(Nc1ccc(N2CCOCC2)cc1)c1cn2ccccc2n1 | n | 11.2µM | n | n | n | n
Oc1c(C(Nc2cccc(C(F)(F)F)c2)c2cccnc2)ccc2cccnc12 (configuration not stated) | -82 | u | u | n | n | -86
O=C(Cc1cccs1)Nc1cccc(-c2nc3cc4ccccc4cc3[nH]2)c1 | n | n | 11µM | n | u | n
SMILES | Six1-Eya2 blk | ATXN2 expr inh | TGFb inhibitor | HepG2 viability | S2 tox | CtBP-E1A inh
Cc1ccc(-n2cc(CNC(C)c3cnn(C)c3C)c(-c3ccc(F)cc3)n2)cc1 (configuration not stated) | n | x | 12.6µM | n | u | n
Cc1ccccc1-c1noc(-c2cc(C(C)C)[nH]n2)n1 | x | x | u | n | x | x
CC(C)c1ccccc1Oc1c(C(F)(F)F)oc2c(CN3CCN(C)CC3)c(O)ccc2c1=O | x | n | n | n | n | x
COc1ccc(C(NC(=O)c2cccnc2)c2cc(Cl)c3cccnc3c2O)cc1OC (configuration not stated) | -91 | 16µM | u | n | n | -92
CC1(C)CC(=O)C=C(c2n[nH]nc2C2=CCCCC2)C1 | n | n | n | n | n | n
O=C(Oc1cccc(C(=S)N2CCOCC2)c1)c1ccc([N+](=O)[O-])cc1[N+](=O)[O-] | -68.8 | n | u | n | n | n
O=C(N/N=C/c1cc(Cl)cc([N+](=O)[O-])c1O)c1cccc(S(=O)(=O)N2CCOCC2)c1 | -91 | u | n | n | n | -87
Cc1ccc(-n2ncc(C(=O)NCc3ccco3)c2C2CCN(C(=O)OC(C)(C)C)CC2)c(C)c1 | x | n | n | n | u | x
Cc1cc(NC(=O)C2CCCN(S(=O)(=O)c3ccc(Br)s3)C2)ccc1Br (configuration not stated) | x | n | u | n | n | x
c1ccc(COc2ncnc3c2ncn3CCCN2CCN(c3ncccn3)CC2)cc1 | n | n | u | n | u | n
COc1cccc(CNC(=O)c2c(OC)cc(=O)n3c2CCN(C(=O)c2ccccc2Cl)CC3)c1 | x | x | x | x | n | x
CC(=O)Nc1cccc(NC(=O)Cc2cccs2)c1 | n | x | n | n | n | x
N#Cc1nc(-c2ccc(OCc3ccccc3)cc2)oc1N1CCC(C(N)=O)CC1 | n | n | n | n | n | n
Cc1coc2c1c(C)cc1oc(=O)c(CC(=O)NCc3ccc(Cl)cc3)c(C)c12 | x | x | n | n | x | x
O=C(Nc1ccc(Br)c2cccnc12)c1cccc2ccccc12 | x | n | n | n | n | x
COc1ccc(C(C(=O)Nc2ccc(F)cc2)N2CCN(CC(=O)N3CCCC3)CC2)cc1 (configuration not stated) | n | x | x | x | x | n
Cc1ccc(S(=O)(=O)N2CCC(c3nnc(-c4cccc(C)c4)o3)CC2)cc1 | x | 5.62µM | u | n | 7.94µM | x
C#CC(C)(C)NS(=O)(=O)c1cc(-c2nnc(Nc3ccc(C)cc3)c3ccccc23)ccc1C | x | n | 12.6µM | n | n | x
COc1cc2c(cc1OC)-c1cc(Nc3ccc(C)cc3)nc(=O)n1CC2 | u | x | n | n | n | x
O=C(c1ccccc1)C(CCC(CN1CCOCC1)C(=O)c1ccccc1)CN1CCOCC1 (configuration not stated) | n | 22µM | u | n | x | n
Cc1ncc(N=Nc2ccccc2Cl)c(-c2ccccc2)n1 | -69.3 | n | n | n | n | -66.1
CCSc1nc2c(c(=O)[nH]c(=O)n2C)n1C/C=C(/C)Cl | n | n | n | 7.08µM | n | n
Nc1ncc([N+](=O)[O-])c(N2CCCCCC2)n1 | n | n | n | 7.08µM | n | n
O=S(=O)(Nc1ccc(-c2ccc3nncn3n2)cc1)c1cc(F)ccc1F | n | n | n | n | n | n
O[C@@H](COc1cccc2ncccc12)CN1CCN(C2c3ccccc3[C@@H]3[C@H](c4ccccc42)C3(F)F)CC1 (some centres not stated) | x | u | x | x | 25.1µM | x
CCOc1cc2ccccc2cc1C(=O)OCC(=O)Nc1ccc(Br)cc1 | x | x | n | n | x | x
